Experimental findings from publication PMC5540273 (PLoS ONE, 2017) are described below.

Some test systems named below: PIK3CD; PIK3CG; PIKFYVE; PIM1; PIM2; PIM3; PIP5K1A; PIP5K1C; PIP5K2B; PKMYT1; PKN1; PKN2; PLK1; PLK2; PLK3; PLK4.
Conditions in all cases: concentration: 1 μM, replicates: in singlicate; n = 1
The test system of a further assay is T1, PIK4CB.
T1 construct: gene PI4KB

For a further assay, the system named is T2, PIP5K2C.
T2 construct: gene PIP4K2C

The next assay has as its system T3, PKAC-alpha.
T3 construct: gene PRKACA

A further assay relates to T4, PKAC-beta.
T4 construct: gene PRKACB
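Further: KINOMEscan kinase panel screen.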

On to `O=c1cc(N2CCOCC2)nc2n(Cc3cccc(Cl)c3)ccn12` [GSK2296823], for which the “%Inh” value turned out to be 68% with PIK3CD; 0% with PIK3CG; 2% in the assay on PIK4CB; 0% with PIKFYVE; 0% in the assay on PIM1; 0% with PIM2. The “%Inh” value in the assay on PIM3 came to 0%; with PIP5K1A, 0%; in the assay on PIP5K1C, 8%; in the assay on PIP5K2B, 11%; in the assay with PIP5K2C, 0%; in the assay with PKAC-alpha, 0%. Further, the “%Inh” value in the assay on PKAC-beta is given as 0%; with PKMYT1, 11%; with PKN1, 34%; in the assay on PKN2, 0%; in the assay on PLK1, 5%; in the assay with PLK2, 0%. Moreover, the “%Inh” value in the assay on PLK3 and in the assay on PLK4 was 0% in each case.

Consider `COc1cc2ncnc(Nc3ccc(OCc4ccccc4Br)c(Cl)c3)c2cc1OC.Cl` [GI261590], for which the “%Inh” value in the assay on PIK3CD was 0%; in the assay with PIK3CG, 0%; with PIK4CB, 0%; with PIKFYVE, 28%; in the assay on PIM1, 0%; in the assay with PIM2, 0%. Also, the “%Inh” value in the assay with PIM3 was 15%; with PIP5K1A, 34%; in the assay with PIP5K1C, 56%; in the assay on PIP5K2B, 11%; in the assay on PIP5K2C it was 41%; in the assay on PKAC-alpha, 0%. Also, the “%Inh” value with PKAC-beta is listed as 0%; in the assay with PKMYT1 it was 3%; in the assay on PKN1, 100%; in the assay on PKN2, 0%; with PLK1 it was 3%; in the assay on PLK2 it was 0%. The “%Inh” value in the assay with PLK3 and in the assay with PLK4 was 0% each time.

With `Cl.Fc1ccccc1COc1ccc(Nc2ncnc3ccc(-c4nnc(C(F)(F)F)o4)cc23)cc1Cl` [GW424170], the “%Inh” value with PIK3CD, with PIK3CG, with PIK4CB, in the assay on PIKFYVE, with PIM1 and with PIM2 was 0% in each case. Further, the “%Inh” value in the assay on PIM3 turned out to be 0%; in the assay with PIP5K1A, 66%; in the assay with PIP5K1C, 36%; in the assay with PIP5K2B it was 7%; with PIP5K2C it was 7%; in the assay with PKAC-alpha, 0%. The “%Inh” value in the assay with PKAC-beta, in the assay with PKMYT1, in the assay on PKN1, with PKN2, in the assay on PLK1 and with PLK2 was 0% in each case. Also, the “%Inh” value in the assay on PLK3 and in the assay on PLK4 was 0% in each case.

As to `NC(=O)c1sc(-n2cnc3ccccc32)cc1OCc1ccccc1F` [GSK1024306], the “%Inh” value turned out to be 39% in the assay with PIK3CD; 0% in the assay on PIK3CG; 0% in the assay with PIK4CB; 20% in the assay with PIKFYVE; 21% in the assay with PIM1; 0% in the assay with PIM2. Besides, the “%Inh” value with PIM3 is listed as 0%; in the assay on PIP5K1A it was 0%; in the assay on PIP5K1C it was 53%; in the assay on PIP5K2B, 0%; in the assay on PIP5K2C, 8%; in the assay with PKAC-alpha it was 21%. Also, the “%Inh” value is recorded as 2% in the assay with PKAC-beta; 0% with PKMYT1; 60% with PKN1; 0% with PKN2; 99.8% in the assay on PLK1; 99% in the assay on PLK2. The figures for the “%Inh” value in the assay on PLK3 and in the assay with PLK4 were 98.8% and 0%, respectively.

In the case of `Nc1n[nH]c2nnc(-c3ccccc3)cc12` [SB-517389], the “%Inh” value in the assay on PIK3CD was found to be 0%; in the assay on PIK3CG, 0%; in the assay on PIK4CB it was 8%; with PIKFYVE, 0%; with PIM1 it was 8%; with PIM2, 0%. The “%Inh” value is reported as 0% with PIM3; 0% in the assay on PIP5K1A; 0% in the assay with PIP5K1C; 18% with PIP5K2B; 7% in the assay with PIP5K2C; 0% in the assay on PKAC-alpha. In addition, the “%Inh” value came to 0% with PKAC-beta; 0% in the assay on PKMYT1; 7% in the assay with PKN1; 0% with PKN2; 0% with PLK1; 35% with PLK2. Besides, the “%Inh” value is given as 33% in the assay with PLK3 and 9% in the assay on PLK4.

As to `Nc1nccc2scc(-c3ccc4c(c3)CCN4C(=O)Cc3cc(F)ccc3F)c12` [GSK2587663], the “%Inh” value in the assay on PIK3CD, in the assay with PIK3CG, in the assay on PIK4CB, with PIKFYVE, in the assay with PIM1 and in the assay on PIM2 was 0% in each case. In addition, the “%Inh” value was determined as 0% with PIM3; 0% in the assay with PIP5K1A; 49% in the assay with PIP5K1C; 13% in the assay with PIP5K2B; 13% in the assay with PIP5K2C; 0% in the assay on PKAC-alpha. Moreover, the “%Inh” value in the assay with PKAC-beta is 12%; in the assay on PKMYT1, 1%; in the assay with PKN1 it was 0%; with PKN2, 0%; in the assay on PLK1, 0%; in the assay with PLK2 it was 0%. For the same compound, the “%Inh” value with PLK3 and in the assay with PLK4 was 0% in each case.

As for `CN1CCC(n2cnc(-c3ccc(F)cc3)c2-c2ccnc(NC3CCNCC3)n2)CC1` [SB-229482], the “%Inh” value with PIK3CD turned out to be 0%; in the assay with PIK3CG, 34%; in the assay with PIK4CB it was 31%; in the assay with PIKFYVE, 40%; with PIM1, 1%; in the assay on PIM2, 0%. In addition, the “%Inh” value is recorded as 2% in the assay on PIM3; 0% with PIP5K1A; 0% in the assay on PIP5K1C; 0% in the assay with PIP5K2B; 95.2% with PIP5K2C; 0% in the assay with PKAC-alpha. Further, the “%Inh” value with PKAC-beta is reported as 13%; in the assay with PKMYT1 it was 0%; in the assay with PKN1, 0%; with PKN2, 25%; in the assay with PLK1, 11%; with PLK2, 0%. Further, the entries for the “%Inh” value in the assay with PLK3 and with PLK4 were 0% and 20%, respectively.

As to `COc1ccc(NC(=O)c2ccc(-c3cc(-c4nnc(C)o4)ccc3C)cc2)cc1` [GW595885], the “%Inh” value with PIK3CD amounted to 0%; in the assay on PIK3CG it was 0%; with PIK4CB, 0%; in the assay with PIKFYVE it was 13%; in the assay on PIM1 it was 0%; in the assay with PIM2, 0%. The “%Inh” value came to 0% in the assay on PIM3; 7% in the assay with PIP5K1A; 1% with PIP5K1C; 10% in the assay with PIP5K2B; 4% in the assay with PIP5K2C; 0% with PKAC-alpha. Further, the “%Inh” value is listed as 13% in the assay with PKAC-beta; 0% with PKMYT1; 0% in the assay with PKN1; 0% with PKN2; 0% with PLK1; 0% in the assay on PLK2. The “%Inh” value in the assay with PLK3 and in the assay with PLK4 was 0% in each case.

Turning to `CCn1c(-c2ccncc2)nc2cnccc21` [SB-735216], the “%Inh” value in the assay on PIK3CD is given as 0%; in the assay on PIK3CG, 14%; in the assay on PIK4CB, 21%; in the assay on PIKFYVE, 0%; with PIM1 it was 0%; with PIM2, 0%. Also, the “%Inh” value in the assay on PIM3 turned out to be 21%; with PIP5K1A, 28%; with PIP5K1C, 0%; in the assay with PIP5K2B, 23%; in the assay on PIP5K2C it was 0%; in the assay with PKAC-alpha, 0%. Further, the “%Inh” value with PKAC-beta was found to be 3%; in the assay with PKMYT1, 6%; in the assay with PKN1 it was 2%; in the assay with PKN2 it was 20%; in the assay on PLK1, 28%; in the assay on PLK2 it was 37%. Moreover, the results for the “%Inh” value with PLK3 and in the assay on PLK4 were 16% and 0%, respectively.

For `COC(=O)c1cccc(NC(=O)NCCNc2ccnc(Nc3ccc(F)cc3)n2)c1` [GSK1379883], the “%Inh” value in the assay on PIK3CD amounted to 0%; with PIK3CG, 8%; with PIK4CB, 0%; in the assay with PIKFYVE it was 1%; with PIM1, 0%; with PIM2 it was 0%. The “%Inh” value in the assay on PIM3 came out at 0%; with PIP5K1A it was 34%; in the assay with PIP5K1C it was 56%; in the assay on PIP5K2B it was 5%; with PIP5K2C it was 22%; with PKAC-alpha it was 3%. The “%Inh” value stood at 0% in the assay on PKAC-beta; 10% in the assay on PKMYT1; 3% in the assay with PKN1; 0% in the assay on PKN2; 4% in the assay with PLK1; 0% in the assay with PLK2. In addition, the “%Inh” value with PLK3 and in the assay with PLK4 was 0% in each case.
